Experimental findings from PubChem BioAssay (NCI) are described below.

Where “and” joins values, the source holds several entries; their conditions need not be identical. Identical values can stand only once. About 83,000 compounds went through this panel and 20% of them were active in at least one assay; those are over-represented in the sample as a whole.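 Testing used 96-well plates and a 48-hour single-concentration exposure. Example: -40 means 40% of the starting cells died.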 Calls of active or inactive are those of the source. The calls were made as follows: active = growth percent below 10; inactive = the rest.

Common to all, as to test: NCI-60 one-dose screen, 48 h (100 = growth as untreated, 0 = no growth, -100 = all killed)
Common to all, as to conditions: 10 µM unless noted

Assay [1] relates to SR leukemia.
Assay [2] relates to RPMI-8226 leukemia.
For assay [3], the system named is OVCAR-8 ovarian.
Assay [4] has as its system OVCAR-5 ovarian.
Assay [5] deals with OVCAR-4 ovarian.
Assay [6] deals with SK-OV-3 ovarian.
The subject of assay [7] is IGROV1 ovarian.
Assay [8] has as its system OVCAR-3 ovarian.
Assay [9] has as its system HS 578T breast.
Assay [10] concerns NCI/ADR-RES ovarian.

With `C/C=C/CC(C)C(O)[C@H](NC(=O)[C@@H]1CCCN1C(=O)[C@](C)(CC)NC(=O)CCCCCCCCC)C(=O)N[C@@](C)(CC)C(=O)N[C@@H](CCC(N)=O)C(=O)N[C@H](CCC(N)=O)C(=O)NC(C)(C)C(=O)NC(C)(C)C(=O)N[C@@H](CCC(N)=O)C(=O)N[C@H](CC(C)C)C(=O)N[C@H](CO)CC(C)C` (stereo not given in full), the growth is 12.6% (inactive) and 1.7% (active) in assay [1]; 50.5% (inactive) and -38.3% (active) in [2]; 42.1% (inactive) and -54.9% (active) in [3]; 71% (inactive) and -92% (active) in assay [4]; 86.8% (inactive) and 43.1% (inactive) in [5]; 107% (inactive) and 19.3% (inactive) in [6]. Further, the growth in assay [7] is 52.1% (inactive) and -14.1% (active); in assay [8], 7.49% (active); in assay [9], 6.26% (active) and -64.4% (active); in assay [10], 71.4% (inactive) and -70.3% (active).
As to `Cc1ccc2c(n1)C(=O)C(Cl)=C(Nc1ccc(C(=O)OC(C)(C)C)cc1)C2=O`, the growth in assay [1] is -11.5% [9.25 µM] (active); in assay [2], -0.459% [9.25 µM] (active); in assay [3], 80.3% [9.25 µM] (inactive); in [4], 127% [9.25 µM] (inactive); in [5], 42.7% [9.25 µM] (inactive); in [6], 101% [9.25 µM] (inactive). Further, the growth was 84.8% [9.25 µM] (inactive) in assay [7], 1.44% [9.25 µM] (active) in assay [8], 101% [9.25 µM] (inactive) in assay [9] and 84.9% [9.25 µM] (inactive) in [10].
For the compound `CC1=C(C)C(=O)C(Nc2ccc(C)cc2)=C(Br)C1=O`, the growth in [1] was 43.6% (inactive); in [2] it was 55.2% (inactive); in assay [3], 92.7% (inactive); in assay [4], 108% (inactive); in assay [5], 75.6% (inactive); in assay [6], 85.5% (inactive). Further, the growth is 94.5% (inactive) in [7], 105% (inactive) in assay [8], 96.7% (inactive) in assay [9] and 95.7% (inactive) in [10].
As to `CC(C)NC(=O)c1cc(-c2ccc(NC(=O)Nc3ccc(F)cc3)cc2)nc2cccnc12`, the growth in [1] was 94.3% (inactive); in assay [2] it was 109% (inactive); in assay [3], 105% (inactive); in assay [4] it was 109% (inactive); in [5], 104% (inactive); in [6], 112% (inactive). For the same compound, the growth in [7] was 110% (inactive); in assay [8], 115% (inactive); in assay [9], 109% (inactive); in assay [10], 104% (inactive).
For `CC(=C(c1ccc(OCCCN(C)C)cc1)c1ccc(OCCCN(C)C)cc1)c1ccc(Cl)cc1`, the growth in assay [1] was 21.7% (inactive); in assay [2] it was 79.3% (inactive); in [3], 100% (inactive); in assay [4], 100% (inactive); in assay [5], 108% (inactive); in [6] it was 103% (inactive). Further, the growth in [7] was 87.1% (inactive); in assay [8], 91.1% (inactive); in [9], 81.8% (inactive); in assay [10], 95.2% (inactive).
Take `NC1[C@H]2CN(c3cnc(C(=O)Nc4cc(F)cc5cccnc45)cn3)C[C@@H]12` (stereo not given in full): the growth is 8.36% (active) in [1]; 68.9% (inactive) in assay [2]; 87.7% (inactive) in assay [3]; 77.3% (inactive) in [4]; 17.4% (inactive) in assay [5]; 93.2% (inactive) in [6]. Also, the growth is 29.4% (inactive) in assay [7], 2.08% (active) in [8], 77.2% (inactive) in assay [9] and 85.3% (inactive) in assay [10].
As to `C#CCOc1cccc(/C(N)=N/C(N)=N/c2nc3ccccc3s2)c1`, the growth is 34.5% (inactive) in [1]; 83.2% (inactive) in assay [2]; 67.9% (inactive) in [3]; 111% (inactive) in assay [4]; 102% (inactive) in [5]; 133% (inactive) in assay [6]. In addition, the growth in assay [7] was 65.7% (inactive); in assay [8] it was 104% (inactive); in assay [9], 108% (inactive); in assay [10], 59.1% (inactive).
Consider `O=C(/C=C/c1cccc(F)c1)c1cccc(OCCCCOc2cccc(C(=O)/C=C/c3cccc(F)c3)c2)c1`, for which the growth was 84.8% (inactive) in [1]; 8.56% (active) in assay [2]; 104% (inactive) in [3]; 99.1% (inactive) in assay [4]; 106% (inactive) in [5]; 109% (inactive) in assay [6]. The growth in assay [7] is 103% (inactive); in assay [8], 105% (inactive); in assay [9], 99.3% (inactive); in assay [10], 106% (inactive).
As to `CN1CCN(c2ccc(Nc3nc(NCCCNS(=O)(=O)c4ccccc4)c4sccc4n3)cc2)CC1`, the growth in assay [1] is 2.4% (active); in assay [2], 14.6% (inactive); in [3] it was 65.8% (inactive); in [4], 78.3% (inactive); in [5], 56.5% (inactive); in assay [6], 122% (inactive). Also, the growth was 79.7% (inactive) in assay [7], 74.3% (inactive) in assay [8], 80.3% (inactive) in [9] and 86.4% (inactive) in [10].
For the compound `CCOC(=O)c1ccccc1NC1=C(Cl)C(=O)c2nc(C)ccc2C1=O`, the growth in [1] was 102% (inactive); in [2] it was 99.3% (inactive); in assay [3], 100% (inactive); in assay [4] it was 101% (inactive); in assay [5], 83.6% (inactive); in [6], 108% (inactive). Besides, the growth in [7] was 91.4% (inactive); in [8] it was 90.6% (inactive); in assay [9], 99% (inactive); in assay [10] it was 93.9% (inactive).
For `CCCC[n+]1ccc(SCC(=O)n2ccc3ccccc32)c2ccccc21`, the growth in [1] is 56.3% (inactive); in assay [2], 59.5% (inactive); in assay [3], 92.7% (inactive); in [4], 103% (inactive); in assay [5], 72.1% (inactive); in [6] it was 88.9% (inactive). The growth in assay [7] is 83.3% (inactive); in [8], 91.8% (inactive); in assay [9] it was 99.6% (inactive); in assay [10], 110% (inactive).
